The whole screen tested about 5,500 compounds, of which about 2,000 (36%) were called active. Another 18% or so got no clear call; they are omitted. Rule as the data show it: active = normalized growth mostly below about 0.91 (no sharp cut-off); inconclusive = no clear call, values can overlap the other calls; inactive = mostly above about 0.92. This is one part of the list.
Experiment: chemical genetic growth profiling, strain panel (AID 1159580);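 also: tested at 20 µM; growth read once vehicle control cultures reached saturation at 30 °C; 1 = growth at the plate median or of vehicle wells; lower values mean less growth of the strain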
Details: S. cerevisiae deletion strains, growth OD

Measured: normalized growth

CCCCCCCC/C=C\CCCCCCCC(=O)NCCO
inactive: locus YAL013W, strain DEP1, stronger effect = lower value 1.01 | locus YAL040C, strain CLN3, stronger effect = lower value 1.01 | locus YCL061C, strain MRC1 (second series), stronger effect = lower value 1 | locus YDR150W, strain NUM1, stronger effect = lower value 1 | locus YDR363W, strain ESC2, stronger effect = lower value 0.974 | locus YER002W, strain NOP16, stronger effect = lower value 1.02 | locus YJR075W, strain HOC1, stronger effect = lower value 1 | locus YMR263W, strain SAP30, stronger effect = lower value 0.994 | locus YNL153C, strain GIM3, stronger effect = lower value 0.981 | locus YNL175C, strain NOP13, stronger effect = lower value 0.963 | locus YNL197C, strain WHI3, stronger effect = lower value 0.989 | locus YNL224C, strain SQS1, stronger effect = lower value 1 | locus YNL322C, strain KRE1, stronger effect = lower value 0.978 | locus YOR083W, strain WHI5 (second series), stronger effect = lower value 0.999
